From PubChem BioAssay (Tox21) come the findings set out here.

Experiment [1] in a line: Nuclear factor erythroid 2-related factor 2/antioxidant responsive element (Nrf2/ARE) small molecule agonists: qHTS cell viability counter screen in human keratinocytes (AID 1919968; active = well fitted curve in the direction sought with a large enough effect in the repeat runs; an effect the other way counts as inactive or inconclusive; also: nearly all actives have a fitted effect of over 55% in size; also: potency is read from the fitted curve at half-maximal effect). The essentials:
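CellTiter-Fluor fluorescence, read 1 h after reagent, gave viability in the same wells as the ARE-luciferase assay. KeratinoSens cells (1,500/well) had 23 h compound exposure at 37 C/5% CO2 following 5 h plating.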

The nature of experiment [2]: Nuclear factor erythroid 2-related factor 2/antioxidant responsive element (Nrf2/ARE) small molecule agonists: luciferase reporter gene qHTS assay in human keratinocytes (AID 1919969). Also: nearly all actives have a fitted effect of over 35% in size. Also: potency is read from the fitted curve at half-maximal effect.
Experiment [3] concerns the target KiSS-1 receptor (Homo sapiens) (UniProt Q969F8). Description: Human kisspeptin (KISS1R) small molecule agonists, calcium flux assay in KISS1R-HEK293 cells (AID 1920064; active = well fitted curve in the direction sought with a large enough effect in the repeat runs; an effect the other way counts as inactive or inconclusive). In a few lines: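 Agonist mode: intracellular calcium rise tracked at 1 s intervals over 3 min (480/540 nm) immediately after compound addition to dye-loaded KISS1R-HEK293 stable cells. Each compound tested at 15 concentrations in triplicate.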

Experiment [4] in a line: G protein-coupled receptor (GPCR) small molecule agonists, calcium flux assay: HEK293 wild type cell line counter screen (AID 1920065). In a few lines: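 Calcium flux counter screen: compound added in agonist mode at 15 concentrations in triplicate to dye-loaded parental HEK293 cells. Fluorescence (480/540) read kinetically for 3 min; ATP served as positive control.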
For orientation: A change in cytosolic calcium serves as a functional read-out for many receptors and channels.

The nature of experiment [5]: p53 small molecule agonists, cell-based qHTS assay with human liver microsomes (AID 1963577). Also: potency is read from the fitted curve at half-maximal effect.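 As to activation: p53 response element beta-lactamase reporter cells with liver microsomes plus NADPH.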 In a few lines: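 Reporter activation was measured by LiveBLAzer fluorescence intensity in p53RE-bla cells, which had been exposed to compounds for 16 h at 37 C alongside 0.5 mg/mL human liver microsomes and 0.5 mg/mL NADPH (final concentrations).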
A general note: qHTS replaces the single test concentration by a dilution series.

Experiment [6] can be described thus: p53 small molecule agonists, cell-based qHTS assay with rat liver microsomes (AID 1963578). The essentials:
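Compound in DMSO added to p53RE-bla cells 5 h post-plating; rat microsomes/NADPH 0.5 mg/mL final; 16 h, 37 C; LiveBLAzer 2 h RT.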

The nature of experiment [7]: p53 small molecule agonists, cell-based qHTS assay with human liver microsomes: qHTS cell viability counter screen (AID 1963579). Also: nearly all actives have a fitted effect of over 45% in size. Also: potency is read from the fitted curve at half-maximal effect. In a few lines:
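HLM-supplemented (0.5 mg/mL final) and NADPH-supplemented (0.5 mg/mL final) p53RE-bla cultures, 4,000 cells per well, were dosed with compounds in DMSO for 16 h at 37 C; luminescent ATP detection (CellTiter-Glo, 30 min, room temperature) quantified surviving cells.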

The nature of experiment [8]: p53 small molecule agonists, cell-based qHTS assay with rat liver microsomes: qHTS cell viability counter screen (AID 1963580). Also: nearly all actives have a fitted effect of over 45% in size. In a few lines:
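Cytotoxicity counter screen: intracellular ATP measured by CellTiter-Glo luminescence in the same wells as the beta-lactamase reporter read, on HCT-116 p53RE-bla cells exposed 16 h at 37 C to compounds with rat liver microsomes and NADPH, each 0.5 mg/mL final.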

Experiment [9] in a line: p53 small molecule agonists, cell-based qHTS assay: qHTS cell viability counter screen (AID 1963581). Also: nearly all actives have a fitted effect of over 45% in size. In a few lines:
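Counter screen read by CellTiter-Glo luminescence (ATP content, 30 min at room temperature), run in the same wells as the beta-lactamase reporter read. HCT-116 p53RE-bla cells saw compounds for 16 h at 37 C.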

Experiment [10] in a line: p53 small molecule agonists, cell-based qHTS assay (AID 1963582; active = well fitted activation curve with a large enough effect in the signal ratio in the repeat runs, not every such curve was filed as active; the % refers to the signal ratio). The essentials: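 Read-out is beta-lactamase FRET fluorescence after 2 h at room temperature with LiveBLAzer B/G substrate. p53 response element-bla cells were treated 16 h at 37 C with compounds in DMSO, added 5 h after seeding.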
Experiment [11] addresses 5-hydroxytryptamine receptor 2A (Homo sapiens) (UniProt P28223). The experiment in a line: 5-hydroxytryptamine receptor 2A (HTR2A) small molecule antagonists, cell-based qHTS assay (AID 1963586). Also: nearly all actives have a fitted effect of over 45% in size. The essentials: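 CHO cells stably expressing human HTR2A were plated for 18 h at 37 C, then loaded with calcium dye for 1 h. Compounds were preincubated 5 min at room temperature before DOI (4 nM solution) was added. Kinetic fluorescence was read for 3 min.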

The target is the same in experiment [12]. The experiment in a line: 5-hydroxytryptamine receptor 2A (HTR2A) small molecule agonists, cell-based qHTS assay (AID 1963587). Also: nearly all actives have a fitted effect of over 30% in size. The essentials: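 CHO cells stably expressing human HTR2A, plated 18 h, loaded with calcium dye 1 h at 37 C. Agonist mode: compounds added and intracellular calcium fluorescence recorded kinetically for 2 min at 1 sec intervals.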

In experiment [13] the target is Muscarinic acetylcholine receptor M1 (Homo sapiens) (UniProt P11229). Description: Cholinergic receptor muscarinic 1 (CHRM1) small molecule agonists, cell-based qHTS assay (AID 1963589). Also: nearly all actives have a fitted effect of over 35% in size. The essentials: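 Agonist-mode calcium-flux screen: compounds at 15 concentrations, three independent runs, were pin-transferred onto dye-loaded human CHRM1-CHO cells. Fluorescence was then recorded kinetically every second over minutes.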

The nature of experiment [14]: cAMP Responsive Elements (CRE) small molecule agonists, cell-based qHTS assay (AID 1963590). The essentials: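 Agonist mode: compound added to CRE-bla HEK 293T cells (2,000/well, 18 h after plating) for 3 h at 37 C/5% CO2. Reporter activity detected via FRET beta-lactamase substrate, 2 h room-temperature loading.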
A short description of experiment [15]: cAMP Responsive Elements (CRE) small molecule antagonists, cell-based qHTS assay (AID 1963591; active = well fitted inhibition curve with a large enough effect in the signal ratio in the repeat runs, not every such curve was filed as active; the % refers to the signal ratio). In a few lines: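 Antagonist mode: compounds are added alongside the adenylyl cyclase activator NKH477 (0.25 uM final) to CRE-bla HEK293T cells for 3 h. LiveBLAzer FRET substrate, 2 h at room temperature, reports bla expression.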
Experiment [16] deals with Beta-2 adrenergic receptor (Homo sapiens) (UniProt P07550). The experiment in a line: Adrenergic beta2 receptor (ADRB2) small molecule antagonists, cell-based qHTS assay (AID 1963592). Also: series mostly up to about 92 µM; nearly all actives have a fitted effect of over 50% in size. In a few lines:
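Assay format: CHO-ADRB2 cells, 18-20hr seeding at 37C/5% CO2, then compound plus 1nM isoproterenol agonist mix for 0.5hr RT. Homogeneous time-resolved fluorescence cAMP detection after 1hr, expressed as 665/615 nm ratio.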

Experiment [17] deals with D(2) dopamine receptor (Homo sapiens) (UniProt P14416). The experiment in a line: Dopamine D2 receptor (DRD2) small molecule agonists, cell-based qHTS assay (AID 1963594). Also: nearly all actives have a fitted effect of over 35% in size. In a few lines:
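HEK293 cells stably expressing human DRD2, pre-treated with PDE inhibitor Ro20-1724 (0.1 mM final) and compound 10 min at room temperature, then stimulated with NKH477 (200nM […]) for 30 min. cAMP read by HTRF (665/620 nm).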

For experiment [18] the target is unchanged. Description: Dopamine D2 receptor (DRD2) small molecule antagonists, cell-based qHTS assay (AID 1963595; active = well fitted inhibition curve with a large enough effect in the signal ratio in the repeat runs, with a control signal flat; the % refers to the signal ratio). In a few lines: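 Antagonist mode in DRD2-HEK293 cells: after compound addition with 0.1 mM Ro20-1724, cells received quinpirole (12 nM) and NKH477 (200 nM) for 30 min at room temperature; HTRF cAMP read after 1 h detection.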
In experiment [19] the target is Muscarinic acetylcholine receptor M1 (Homo sapiens) (UniProt P11229). Description: Cholinergic receptor muscarinic 1 (CHRM1) small molecule antagonists, cell-based qHTS assay (AID 1963588). Also: nearly all actives have a fitted effect of over 40% in size. Also: potency is read from the fitted curve at half-maximal effect. In a few lines:
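Compounds were tested at 15 concentrations in three independent runs. Dye-loaded CHRM1-CHO cells were exposed 5 min at room temperature before stimulation by acetylcholine added at 50nM. Intracellular calcium was read kinetically on FDSS for 3 min.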

The target in experiment [20] is Beta-2 adrenergic receptor (Homo sapiens) (UniProt P07550). The experiment in a line: Adrenergic beta2 receptor (ADRB2) small molecule agonists, cell-based qHTS assay (AID 1963593).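 Also: CHO cells stably overexpressing human ADRB2.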 The essentials: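 CHO cells stably over-expressing ADRB2 were plated overnight at 37C, then dosed with compounds plus a stimulation mix containing 100uM IBMX and 25uM Ro-20-1724 for 0.5hr at room temperature. cAMP was measured by HTRF competition, 1hr.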

Values without a mark were called inactive. Records with an inconclusive call do not appear. The source made the active and inactive calls. Unless noted, calls follow the shape of the full dose curve.

Sequence of D(2) dopamine receptor (Homo sapiens) (P14416 whole entry, looked up): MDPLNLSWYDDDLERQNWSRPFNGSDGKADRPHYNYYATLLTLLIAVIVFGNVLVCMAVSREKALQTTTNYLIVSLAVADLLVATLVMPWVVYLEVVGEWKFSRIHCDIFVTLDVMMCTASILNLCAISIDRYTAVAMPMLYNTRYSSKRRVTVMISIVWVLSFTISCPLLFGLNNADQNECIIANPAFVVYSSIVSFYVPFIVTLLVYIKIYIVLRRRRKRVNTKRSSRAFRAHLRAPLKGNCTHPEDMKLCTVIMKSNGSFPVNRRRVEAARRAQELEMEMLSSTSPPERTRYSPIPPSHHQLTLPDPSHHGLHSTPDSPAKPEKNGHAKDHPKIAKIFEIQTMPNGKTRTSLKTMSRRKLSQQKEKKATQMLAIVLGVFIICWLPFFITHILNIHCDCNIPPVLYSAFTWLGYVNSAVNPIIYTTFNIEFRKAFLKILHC
Sequence of KiSS-1 receptor (Homo sapiens) (Q969F8 whole entry, looked up): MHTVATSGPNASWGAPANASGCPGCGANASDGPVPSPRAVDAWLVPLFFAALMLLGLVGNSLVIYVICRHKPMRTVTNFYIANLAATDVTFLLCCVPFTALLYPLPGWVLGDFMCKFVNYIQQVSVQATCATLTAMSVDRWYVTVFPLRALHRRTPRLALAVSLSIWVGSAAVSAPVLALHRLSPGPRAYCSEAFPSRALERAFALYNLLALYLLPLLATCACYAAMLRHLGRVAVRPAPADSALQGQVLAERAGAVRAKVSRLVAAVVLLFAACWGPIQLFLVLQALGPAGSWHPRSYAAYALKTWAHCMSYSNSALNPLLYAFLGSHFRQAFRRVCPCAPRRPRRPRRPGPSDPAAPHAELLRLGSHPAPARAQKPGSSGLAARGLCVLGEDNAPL
Sequence of Muscarinic acetylcholine receptor M1 (Homo sapiens) (P11229 whole entry, looked up): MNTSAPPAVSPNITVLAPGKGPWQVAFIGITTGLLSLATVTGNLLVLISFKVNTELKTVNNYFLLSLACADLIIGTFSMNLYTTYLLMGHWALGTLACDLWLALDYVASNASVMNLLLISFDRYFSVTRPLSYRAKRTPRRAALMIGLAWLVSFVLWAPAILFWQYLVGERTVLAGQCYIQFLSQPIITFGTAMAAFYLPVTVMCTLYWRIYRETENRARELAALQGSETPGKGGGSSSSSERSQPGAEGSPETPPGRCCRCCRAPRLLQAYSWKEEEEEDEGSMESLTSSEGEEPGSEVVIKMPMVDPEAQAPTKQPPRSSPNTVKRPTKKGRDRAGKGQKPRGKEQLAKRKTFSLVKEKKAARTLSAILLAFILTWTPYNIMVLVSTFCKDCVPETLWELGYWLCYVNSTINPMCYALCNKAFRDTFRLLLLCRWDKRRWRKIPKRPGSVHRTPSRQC
Sequence of 5-hydroxytryptamine receptor 2A (Homo sapiens) (P28223 whole entry, looked up): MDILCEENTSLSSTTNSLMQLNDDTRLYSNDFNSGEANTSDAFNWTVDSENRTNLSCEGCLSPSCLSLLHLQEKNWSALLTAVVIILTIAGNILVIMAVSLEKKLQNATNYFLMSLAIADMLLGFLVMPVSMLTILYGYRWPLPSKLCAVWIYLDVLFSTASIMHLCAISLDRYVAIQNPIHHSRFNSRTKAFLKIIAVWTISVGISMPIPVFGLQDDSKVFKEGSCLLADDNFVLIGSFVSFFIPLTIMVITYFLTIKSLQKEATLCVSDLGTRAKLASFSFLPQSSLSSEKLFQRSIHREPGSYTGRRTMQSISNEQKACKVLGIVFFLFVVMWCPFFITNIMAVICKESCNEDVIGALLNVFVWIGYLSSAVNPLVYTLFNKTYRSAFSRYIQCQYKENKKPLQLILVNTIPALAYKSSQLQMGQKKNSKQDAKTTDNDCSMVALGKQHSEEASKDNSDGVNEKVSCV
Sequence of Beta-2 adrenergic receptor (Homo sapiens) (P07550 whole entry, looked up): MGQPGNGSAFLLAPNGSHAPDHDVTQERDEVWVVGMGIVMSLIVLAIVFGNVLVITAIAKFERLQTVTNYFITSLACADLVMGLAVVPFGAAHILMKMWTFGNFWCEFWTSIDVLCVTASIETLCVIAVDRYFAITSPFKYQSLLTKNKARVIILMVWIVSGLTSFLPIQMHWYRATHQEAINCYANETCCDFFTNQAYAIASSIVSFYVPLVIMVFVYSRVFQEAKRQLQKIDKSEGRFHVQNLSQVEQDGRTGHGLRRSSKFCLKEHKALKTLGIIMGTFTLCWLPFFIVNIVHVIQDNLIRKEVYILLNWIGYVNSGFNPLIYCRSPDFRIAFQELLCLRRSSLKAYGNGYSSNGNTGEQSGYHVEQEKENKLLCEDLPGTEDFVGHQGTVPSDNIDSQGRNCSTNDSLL

On to `COc1ccc(C=O)cc1O`, for which the Potency result in [1], in experiment [2], in experiment [3], in [4], in experiment [5] and in [6] was “inactive” throughout. Besides, the Potency result in [7], in experiment [8], in experiment [9], in [10], in experiment [11] and in experiment [12] was “inactive” each time. Further, the Potency entry in experiment [13], in experiment [14], in experiment [15], in experiment [16], in experiment [17] and in experiment [18] was “inactive” in each case.

In the case of `CNC(=O)Oc1ccc(N(C)C)c(C)c1`, the Potency result in experiment [1], in [3], in [4], in experiment [7], in [8] and in experiment [9] was “inactive” throughout. Further, the Potency result in experiment [10], in experiment [11], in experiment [12], in experiment [19], in experiment [14] and in experiment [15] was “inactive” each time. For the same compound, the Potency entry in [17] and in [18] was “inactive” throughout. In addition, the figures for the Potency in experiment [2] and in experiment [5] were 24.3 µM (active) and 10.2 µM (active), respectively.

In the case of `[As]#[In]`, the Potency result in experiment [1], in experiment [2], in [3], in experiment [4], in experiment [5] and in [6] was “inactive” each time. For the same compound, the Potency entry in [7], in [8], in experiment [9], in [12], in [19] and in experiment [13] was “inactive” in each case. Besides, the Potency result in experiment [14], in experiment [15], in experiment [16], in [20], in [17] and in experiment [18] was “inactive” throughout.

As to `Nc1cc(Cl)ccc1Cl`, the Potency entry in experiment [1], in [2], in experiment [3], in experiment [4], in [5] and in experiment [6] was “inactive” each time. For the same compound, the Potency entry in experiment [7], in experiment [8], in experiment [9], in experiment [10], in [12] and in [19] was “inactive” each time. Further, the Potency entry in experiment [13], in experiment [14], in experiment [15], in [16] and in [18] was “inactive” throughout.

On to `C[C@H](N)C(=O)c1ccccc1`, for which the Potency result in experiment [1], in experiment [2], in experiment [4], in experiment [7], in experiment [8] and in experiment [9] was “inactive” throughout. Moreover, the Potency entry in [12], in [19], in experiment [14], in [15], in experiment [16] and in [18] was “inactive” in each case.

On to `Oc1ccc(C(=C(Cl)Cl)c2ccc(O)cc2)cc1`, for which the Potency in experiment [1] is 68.5 µM (active); in [7], 51.2 µM (active). Moreover, the Potency entry in experiment [2], in experiment [3], in [4], in [5], in [6] and in experiment [8] was “inactive” in each case. For the same compound, the Potency entry in [10], in [11], in [13], in experiment [14], in experiment [17] and in experiment [18] was “inactive” throughout.

On to `CN1C(=O)CN=C(c2ccccc2)c2cc([N+](=O)[O-])ccc21`, for which the Potency entry in experiment [1], in experiment [2], in experiment [3], in [4], in [5] and in [6] was “inactive” throughout. Moreover, the Potency entry in experiment [7], in [8], in [9], in experiment [10], in experiment [14] and in experiment [16] was “inactive” each time. For the same compound, the Potency result in experiment [20] and in experiment [17] was “inactive” each time.

On to `CC(C)OC(=O)C(O)(c1ccc(Cl)cc1)c1ccc(Cl)cc1`, for which the Potency is 30.6 µM (active) in experiment [1], 40.8 µM (active) in [7] and 13.3 µM (active) in experiment [19]. Besides, the Potency result in experiment [2], in experiment [3], in experiment [4], in experiment [5], in [6] and in [12] was “inactive” in each case. Also, the Potency entry in experiment [13] and in experiment [17] was “inactive” throughout.
